KDM4E inh: JMJD2E (human) inhibition; JMJD2E catalytic domain, FDH-coupled NADH fluorescence (FDH is formaldehyde dehydrogenase); Potency, µM (highest dose often 57.1 µM), without a hit: at the top dose activity change, negative = inhibition, most hits filed as inhibitors; 1.6% of 230,000 active; AID 2147; active = well fitted inhibition curve with a large enough effect, not every such curve was filed as active; inconclusive = small, poorly fitted or top-dose-only effect, or another doubt; inactive = no such curve, though single readings can be large or run the other way;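 also: potency is read from the fitted curve at half-maximal effect; 0% = wells with enzyme and -100% = buffer wells without enzyme; nearly all actives have a fitted effect of over 50% in size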
Target sequence (B2RXH2 1-337 limits assumed): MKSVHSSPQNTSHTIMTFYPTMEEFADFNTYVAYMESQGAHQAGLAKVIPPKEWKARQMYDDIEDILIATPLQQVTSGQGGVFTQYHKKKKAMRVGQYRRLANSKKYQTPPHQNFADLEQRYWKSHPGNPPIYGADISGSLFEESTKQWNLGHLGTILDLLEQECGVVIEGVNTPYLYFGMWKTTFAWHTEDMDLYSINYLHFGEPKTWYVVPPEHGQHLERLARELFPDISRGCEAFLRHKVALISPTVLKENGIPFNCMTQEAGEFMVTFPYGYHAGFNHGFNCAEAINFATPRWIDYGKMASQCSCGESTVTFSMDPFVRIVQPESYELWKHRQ
JMJD2A Tudor: inhibitors of human JMJD2A Tudor domain | 4.4% of 390,000 active | AlphaScreen JMJD2A-Tudor / H3K4me3 peptide binding | Potency, µM (titrated, usually from 114 µM), without a hit: at the highest dose activity change, negative = inhibition, usual class: inhibitors | O75164 | AID 504339; also: potency is read from the fitted curve at half-maximal effect; % is scaled to controls: 0 for no effect and ±100 for the full control effect; nearly all actives have a fitted effect of over 50% in size
BAZ2B block: BAZ2B (human) inhibition | Q9UIF8 | AlphaScreen BAZ2B-H3K14Ac peptide displacement | Potency, µM (series often up to 114 µM), without a hit: at the highest dose activity change, negative = inhibition, actives largely listed as inhibitors | 4.4% of 360,000 active | AID 504333; also: potency is read from the fitted curve at half-maximal effect; % is scaled to controls: 0 for no effect and ±100 for the full control effect; nearly all actives have a fitted effect of over 60% in size
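Complex of BAZ2B and biotin-H3K14Ac (50 nM apiece) forms over 30 min at RT, then faces library compounds up to 110 uM for another 30 min; AlphaScreen beads added, 20 min dark incubation, luminescence read.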
L3MBTL1 inh: inhibitors of human L3MBTL1 | Q9Y468 | AlphaScreen L3MBTL1–H3K9me1 peptide binding | Potency, µM (titrated, usually from 57.1 µM), inactives show top-dose activity, negative = inhibition, usual class: inhibitors | 0.66% of 230,000 active | AID 485360; also: potency is read from the fitted curve at half-maximal effect; % is scaled to controls: 0 for no effect and ±100 for the full control effect; nearly all actives have a fitted effect of over 60% in size
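AlphaScreen assay: L3MBTL1 (50 nM final) was preincubated 30 min at room temperature with biotinylated H3(1-15)K9me1 peptide (75 nM final), then 30 min with library compounds; streptavidin donor and nickel chelate acceptor beads (10 ug/mL final) added, 30 min dark.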
PI5P4K alpha inh: blocks human PI5P4K alpha kinase activity; PI5P4Kalpha enzyme, ADP-Glo luminescence, 60 min; active compounds read low; max response, %; 1.2% of 330,000 active; active = max response of -50% or lower; inconclusive = between -30% and -50%; inactive = -30% or higher; also: value at the top dose of about 77 µM; % is scaled to controls: 0 for no effect and ±100 for the full control effect
Target sequence (P48426 whole entry, looked up): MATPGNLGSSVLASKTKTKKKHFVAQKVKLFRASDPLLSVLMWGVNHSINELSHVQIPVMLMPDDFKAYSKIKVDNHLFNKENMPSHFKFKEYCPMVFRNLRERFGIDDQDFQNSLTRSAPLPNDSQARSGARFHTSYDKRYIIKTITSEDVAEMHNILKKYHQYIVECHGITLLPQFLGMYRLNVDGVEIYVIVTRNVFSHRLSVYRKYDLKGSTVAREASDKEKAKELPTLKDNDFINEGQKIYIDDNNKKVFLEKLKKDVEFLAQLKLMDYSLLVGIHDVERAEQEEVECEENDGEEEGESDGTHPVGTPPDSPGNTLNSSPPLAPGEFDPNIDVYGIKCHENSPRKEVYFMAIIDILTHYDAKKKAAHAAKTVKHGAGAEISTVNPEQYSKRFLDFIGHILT
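Quantitative HTS of the MLSMR library against PI5P4Kalpha with substrate. ATP added last at 5 microM final; room temperature, 60 minutes. Remaining ATP depleted, ADP converted and read as luminescence.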
HP1b chromo inh: inhibitors of HP1-beta chromodomain binding to methylated histone tails; Potency, µM (titrated, usually from 114 µM), for inactives: at the top dose activity change, negative = inhibition, actives largely listed as inhibitors; AID 540317; AlphaScreen HP1-beta / biotin-H3K9me3 peptide binding; 0.56% of 390,000 active; P83916; also: potency is read from the fitted curve at half-maximal effect; nearly all actives have a fitted effect of over 70% in size
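AlphaScreen: HP1-beta (50 nM) preformed 30 min with biotin-H3(1-18)K9me3 peptide (50 nM) in PBS pH 7.4, 0.01% Tween-20. Compound added for 30 min at RT, then streptavidin donor/nickel chelate acceptor beads (10 ug/mL) for 30 min.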
An asterisk follows results filed as active; u = inconclusive; x = no result given; [ ] = dose if it differs, or a comment. This is a sample that favours compounds with a hit; in the whole collection about 5.7% have one here. Unless noted, calls follow the shape of the dose curve; as a rule, active = well fitted inhibition curve with a large enough effect; inconclusive = small, poorly fitted or top-dose-only effect; inactive = no such curve, though single readings can be large or run the other way.

SMILES	KDM4E inh	JMJD2A Tudor	BAZ2B block	L3MBTL1 inh	PI5P4K alpha inh	HP1b chromo inh
N#C/C(=C(/O)c1ccc([N+](=O)[O-])cc1)c1nnc2n1CCCCC2	-1.6%	28.2µM*	u	-1.4%	-10.0	22.0%
Cc1ccc(S(=O)(=O)N2CCN(c3cc4c(cc3[N+](=O)[O-])n(C)c(=O)n4C)CC2)cc1	3.5%	-33.5%	u	-5.9%	x	-11.5%
N#Cc1nc(-c2ccccc2Cl)oc1NCc1ccco1	u	u	50.1µM*	-3.1%	x	-29.5%
COC(=O)CCCC[C@H]1SC[C@H]2NC(=O)N[C@]21O	-4.8%	x	0.891µM*	2.24µM*	x	x
CC(C)=CCC1=C(OCC(=O)O)C(=O)c2ccccc2C1=O	14.1µM*	-30.9%	-29.2%	x	-8.8	8.6%
Nc1nnc(-c2ccco2)s1	-29.4%	-3.9%	17.1%	x	x	38.0%
COCCCNc1nc(N)c([N+](=O)[O-])c(Nc2cc(OC)ccc2OC)n1	5.6%	-1.8%	-1.9%	-2.9%	2.4	10.0%
NC(=O)c1ncn([C@@H]2O[C@H](CNCc3cccn3-c3ccncc3)[C@@H](O)[C@H]2O)n1	x	-17.1%	x	x	-1.2	19.9%
Cc1ccc(-c2[nH]ncc2CNCc2ccccc2)cc1	x	-13.5%	x	x	x	36.3%
S=c1[nH]nc(-c2ccccn2)n1/N=C/c1ccc(Cl)cc1	4.7%	5.62µM*	17.8µM*	15.8µM*	4.3	0.1%
O=C(O)CC(NC(=O)C12CC3CC(CC(C3)C1)C2)c1cc([N+](=O)[O-])ccc1Cl (configuration not stated)	-1.4%	56.2µM*	-37.5%	x	-13.6	-1.4%
COc1cccc(-c2nc(SCC(=O)Nc3nc(-c4ccccc4)c(C)s3)[nH]c(=O)c2C#N)c1	-8.0%	-31.3%	u	-25.8%	u	7.7%
Cc1ccc(Cl)cc1N1CCN(C(=O)c2cc(S(=O)(=O)N3CCC(C)CC3)cn2C)CC1	x	-24.0%	-27.0%	x	x	7.6%[57 µM]
O=C(O)c1ccc(Nc2ncnc3ccccc23)cc1	x	-28.1%	-4.6%	x	1.4	12.7%
Cc1ccc(/C=C/C(=O)Nc2nn[nH]n2)o1	u	35.5µM*	35.5µM*	-0.5%	u	-21.3%
Cc1cc2n(n1)CCCN2C(=O)Nc1ccc(Cl)cc1	x	-3.8%	2.0%	x	x	32.0%
O=C(CC1C(=O)NCCN1Cc1c(F)cccc1Cl)NC1CCCC1 (configuration not stated)	9.8%	0.0%	2.7%	3.3%	0.9	35.0%
COCCn1c(C)cc(C(=O)COC(=O)c2ccc3ncsc3c2)c1C	-1.0%	u	56.2µM*	x	-57.8*	-32.5%
Cc1onc(-c2ccccc2)c1C(=O)Nc1sc2c(c1C#N)CCC2	-6.9%	50.1µM*	u	u	x	u
Cc1cc(N2CCN(c3ccccc3)CC2)nc(-n2nc(C)cc2C)n1	4.1%	44.7µM*	u	-18.7%	x	15.8%
O=C(O/N=C1/CCCc2occc21)c1ccc(F)cc1	4.3%	u	-14.1%	3.3%	-58.2*	2.8%
O=C(C1=C(O)C(=O)N(CC2CCCO2)C1c1cccc(O)c1)c1ccco1 (configuration not stated)	x	-2.8%	-1.1%	x	6.4	15.9%
CCOC(=O)c1ccc(NC(=O)CSc2c(C(C)C)cnc3c2c(=O)n(C)c(=O)n3C)cc1	x	u	u	x	x	20.7%[57 µM]
O=C1CN(C(=O)Nc2ccccc2Cl)C(c2ccccc2)c2c(sc3c2CCCC3)N1 (configuration not stated)	x	-6.3%	-11.1%	x	x	13.0%
O=C(/C=C/c1ccc(O)c(O)c1)OCCc1ccccc1	20µM*	89.1µM*	x	x	4.2	-23.7%
SMILES	KDM4E inh	JMJD2A Tudor	BAZ2B block	L3MBTL1 inh	PI5P4K alpha inh	HP1b chromo inh
CCN1C(=O)[C@H]2[C@@H](c3ccc(-c4ccc(F)cc4)c(OC)c3)N[C@@](C)(C(=O)OC)[C@H]2C1=O	x	u	56.2µM*	-10.4%	-4.4	25.8%
COCC(=O)C(C(=O)OC)[C@H](CCc1ccccc1)NC(=O)OC (some centres not stated)	2.8%	x	x	x	x	x
COc1ccc(OC)c(C(=O)COC(=O)c2cccnc2Cl)c1	-7.1%	-6.6%[11.4 µM]	10.2%	19.0%	1.2	56.5%
CCCCc1nc2ccccc2c(NC(=O)CNC(C)(C)C)c1CCC	u	10µM*	50.1µM*	x	5.6	-21.4%
Cc1[nH]nc2c1C(c1ccc(-c3ccc(Cl)cc3)o1)C(C#N)=C(N)O2 (configuration not stated)	-24.9%	u	39.8µM*	-5.0%	-29.4	-25.9%
O=c1cc(-c2ccccc2)n(S(=O)(=O)c2ccc3ccccc3c2)o1	x	44.7µM*	x	x	-16.2	-18.8%
Cc1ccc(C)c(NC(=O)CSc2nc3c([nH]c4ccccc43)c(=O)n2-c2ccc(F)cc2)c1	x	5.8%	1.3%	x	x	11.4%[57 µM]
C=CCN1C=C2C(=O)C(C)(OC(=O)C3CCCC3)C(=O)C=C2C=C1c1ccsc1 (configuration not stated)	u	-34.3%	u	x	-29.8	4.0%
CCc1ccccc1N(CC)C(=O)Cn1nc(Cc2ccncc2)c2ccccc2c1=O	x	-21.9%	-15.6%	x	x	33.8%
COCCOC(=O)C(CC(=O)O)NCc1ccco1 (configuration not stated)	-26.7%	u	-6.5%	13.9%	1.0	-7.6%
COc1ccccc1C(=O)Nc1ccc(N2CCN(C(C)=O)CC2)cc1	5.0%	-3.5%	-5.3%	2.8%	0.2	24.6%
COc1c(O)c(O)cc2c1oc1c3ccccc3oc(=O)c21	15.8µM*	x	x	x	x	x
CCSc1ncc(Cl)c(C(=O)Nc2sc3c(c2C(=O)NCc2cccnc2)CCCC3)n1	4.8%	100µM*	5.2%	1.1%	x	9.8%
Cc1cc(C)nc(SSc2nc(C)cc(C)n2)n1	x	10µM*	3.8%	-4.3%	u	35.1%
Cc1cccc(NC(=O)CCNS(=O)(=O)c2ccc3c(c2)CCN3C(=O)C2CC2)c1	x	-14.5%	2.3%	x	x	27.0%[57 µM]
Cc1ccc(C(=O)N(Cc2ccco2)Cc2ccco2)cc1	x	-29.2%	u	x	x	12.5%

From PubChem BioAssay
